# Source: PubChem BioAssay (NCATS)
# Inconclusive results are not listed. Where a call stands in place of a potency, no number is given. Values without a mark were called inactive. Activity calls are given as the source filed them. The call rests on the fitted dose curve; in most records, active means well fitted inhibition curve with a large enough effect; inconclusive means small, poorly fitted or top-dose-only effect; inactive means flat fitted curve, though single readings scatter.
# What was measured:
# [1] = biological target: Calcium and integrin-binding protein 1 (Homo sapiens) (UniProt Q99828); assay: Primary qHTS for Identification of Calcium Integrin Binding Protein 1 (CIB1) Competitor (AID 1508620);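 further: GST tagged CIB1 binding a fluorescein labelled alphaIIb integrin peptide tracer; top concentration of the series differs between compounds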
# Chain of Calcium and integrin-binding protein 1 (Homo sapiens) (Q99828 whole entry, looked up): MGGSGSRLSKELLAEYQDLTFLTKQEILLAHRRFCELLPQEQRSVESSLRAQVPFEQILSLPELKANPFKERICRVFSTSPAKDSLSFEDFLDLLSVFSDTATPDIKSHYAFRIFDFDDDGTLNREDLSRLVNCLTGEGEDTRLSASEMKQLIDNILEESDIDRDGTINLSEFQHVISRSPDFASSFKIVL
# In short: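 Fluorescence polarization competition: CIB1-GST (1 uM final) preincubated with compound 15 min at room temperature, then FITC-labeled alphaIIb peptide (100 nM final) added for another 15 min. Polarization read at Ex 480/Em 540.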
# [2] = Primary qHTS for inhibitors of nuclear receptor binding SET domain protein 2 (NSD2) in an isogenic RCH-ACV NSD2 p.E1099K mutant (9B) (AID 1645876); further: nearly all actives have a fitted effect of over 70% in size; further: potency means the concentration at half of the fitted maximal effect
compound,measurement,setting,value
O=C(O[C@H]1[C@@H]2C[C@@H]3OC[C@](O)([C@@H]1Cl)[C@H]2C(O[C@@H]1O[C@H](CO)[C@@H](O)[C@H](O)[C@H]1O)O3)c1ccc(O)c(O)c1 (stereo partly specified),Potency,[1],inactive
same,Potency,[2],inactive
CC(=O)OC1C(O)C2C(C)C3=CC(=O)OC3(O)CC2C2(C)CCCC(C)(CO)C12 (stereo unspecified),Potency,[1],inactive
same,Potency,[2],inactive
C[C@@H]1O[C@@H](O[C@H]2[C@H](O)[C@@H](O)[C@H](OC3CCC4(C)C5CCC(C)(C(CO)OC6OC(CO)C(O)C(O)C6O)CC5=CCC4C3(C)C)O[C@@H]2CO)[C@H](O)[C@H](O)[C@H]1O (stereo partly specified),Potency,[1],inactive
same,Potency,[2],inactive
C[C@@H]1CC[C@]2(C(=O)OC3OC(CO)C(O)C(O)C3O)CC[C@]3(C)C(=CCC4[C@@]5(C)CC[C@H](O)[C@](C)(C(=O)O)C5CC[C@]43C)C2[C@]1(C)O (stereo partly specified),Potency,[1],inactive
same,Potency,[2],inactive
CN=C(N)NCCCCC/C=C(/C)CC(C)C1OC(=O)C(C)C(O)/C=C/C(C)C(O)CC(O)C(C)C(O)CCC(C)C(O)CC2(O)OC(CC(OC(=O)CC(=O)O)CC(O)CC(O)C(C)C(O)/C(C)=C/CCC1C)CC(O)C2O (stereo unspecified),Potency,[1],inactive
same,Potency,[2],3880 nM (active)
C=C1OC2CC(C(=O)O)C=CC2NC1=O (stereo unspecified),Potency,[1],inactive
same,Potency,[2],inactive
CC1COC2(OC3CC4C5CC(O[C@@H]6O[C@H](C)[C@@H](O[C@@H]7O[C@@H](C)[C@H](O)[C@@H](O)[C@H]7O)[C@H](O)[C@H]6O)C6CC(O)CCC6(C)C5CCC4(C)C3C2C)C(O)C1 (stereo partly specified),Potency,[1],inactive
same,Potency,[2],inactive
CC1(C)[C@@H](O)CC[C@]2(C)[C@H]3CC=C4[C@@H]5C[C@](C)(C(=O)O)CC[C@]5(C)CC[C@@]4(C)[C@]3(C)CC[C@@H]12,Potency,[1],inactive
same,Potency,[2],inactive
C=C[C@]1(C)C=C2CCC3C(C)(CCC[C@@]3(C)C(=O)O)C2CC1 (stereo partly specified),Potency,[1],inactive
same,Potency,[2],inactive
C=CC1C(OC2OC(CO)C(O)C(O)C2O)OC=C(C(=O)OC)C1CC1CC(=O)CC(CCc2ccc(O)cc2)O1 (stereo unspecified),Potency,[1],inactive
same,Potency,[2],inactive
CO[C@@H](C)Cn1c(=O)n(C)c2cnc3ccc(-c4cncc(C(C)(C)O)c4)cc3c21,Potency,[1],inactive
same,Potency,[2],166 nM (active)
CC1=C2C[C@H]3O[C@@]3(C)CCC3O[C@@]3(C)C[C@@]2(O)OC1=O (stereo partly specified),Potency,[1],inactive
same,Potency,[2],inactive
CC(=O)O[C@@H]1C[C@@H](OC(C)=O)C(C)(C)/C=C/[C@H](C)[C@H](OC(C)=O)[C@@]2(O)C[C@H](C)[C@H](OC(=O)c3ccccc3)[C@@H]2/C=C/1C,Potency,[1],inactive
same,Potency,[2],inactive
CC12CCC(C(OC3OC(COC4OCC(O)(CO)C4O)C(O)C(O)C3O)C1)C(C)(C)O2 (stereo unspecified),Potency,[1],inactive
same,Potency,[2],inactive
CC1=C(COC2OC(CO)C(O)C(O)C2O)C(C(CO)C(=O)O)CC1 (stereo unspecified),Potency,[1],inactive
same,Potency,[2],inactive
COC(=O)c1ccc(OC(CO)C(O)c2ccc(O)c(OC)c2)c(OC)c1 (stereo unspecified),Potency,[1],inactive
same,Potency,[2],inactive
COC(=O)CCc1cc2ccoc2c(OC)c1O[C@@H]1O[C@H](CO)[C@@H](O)[C@H](O)[C@H]1O,Potency,[1],inactive
same,Potency,[2],inactive
C=C(C(=O)O)C1CC(O)C2(C)CCCC(=C)C2C1 (stereo unspecified),Potency,[1],inactive
same,Potency,[2],inactive
COc1cc([C@H]2c3cc(O)c(OC)cc3C[C@@H](CO[C@@H]3O[C@H](CO)[C@@H](O)[C@H](O)[C@H]3O)[C@@H]2CO)ccc1O,Potency,[1],inactive
same,Potency,[2],inactive
COc1cc2occc2c(O[C@@H]2O[C@H](CO)[C@@H](O)[C@H](O)[C@H]2O)c1CCC(=O)O,Potency,[1],inactive
same,Potency,[2],inactive
CS(=O)(=O)c1ccc(-c2nnc(/C=C/c3nnc(-c4ccc(C#N)cc4)o3)n2-c2ccccc2Cl)nc1,Potency,[1],inactive
same,Potency,[2],inactive
CC(C)=CCC/C(C)=C/CO[C@@H]1O[C@H](CO)[C@@H](OC(=O)/C=C/c2ccc(O)cc2)[C@H](O[C@@H]2O[C@@H](C)[C@H](O)[C@@H](O)[C@H]2O)[C@H]1O,Potency,[1],inactive
same,Potency,[2],inactive
NCCCNc1ccc(Nc2nccc(Nc3cc(C4CC4)[nH]n3)n2)cc1,Potency,[1],inactive
same,Potency,[2],578 nM (active)
COc1cc(C(=O)OC[C@@]2(O)CO[C@@H](O[C@H]3[C@H](Oc4ccc(C(=O)O)cc4OC)O[C@H](CO)[C@@H](O)[C@@H]3O)[C@@H]2O)ccc1O,Potency,[1],inactive
same,Potency,[2],inactive
CC1(O)CCCC2(C)C1CCC13CC(CO)C(CCC12)C3 (stereo unspecified),Potency,[1],inactive
same,Potency,[2],inactive
O=C(O[C@H]1[C@@H]2C=CO[C@@H](O[C@@H]3O[C@H](CO)[C@@H](O)[C@H](O)[C@H]3O)[C@@H]2[C@@]2(CO)O[C@@H]12)c1ccccc1,Potency,[1],inactive
same,Potency,[2],inactive
CC1=CC(=O)C(=C(C)C)CC2C1CCC2(C)O (stereo unspecified),Potency,[1],inactive
same,Potency,[2],inactive
CCn1cc(NC(=S)Nc2cc(Cl)ccc2OC)c(C(N)=O)n1,Potency,[1],inactive
same,Potency,[2],inactive
CCNC(=O)C1OC(n2cnc3c(N)nc(NCCc4ccc(CCC(=O)O)cc4)nc32)C(O)C1O (stereo unspecified),Potency,[1],inactive
same,Potency,[2],inactive
C=CC(C)(C)c1[nH]c2cc3c(cc2c1CC1NC(=O)C2CCCN2C1=O)C=CC(C)(C)O3 (stereo unspecified),Potency,[1],inactive
same,Potency,[2],inactive
C[C@@H]1O[C@@H](OC[C@H]2O[C@@H](OC(CCCCc3ccc(O)cc3)CCc3ccc(O)cc3)[C@H](O)[C@@H](O)[C@@H]2O)[C@H](O)[C@H](O)[C@H]1O (stereo partly specified),Potency,[1],inactive
same,Potency,[2],inactive
CC1C(=O)OCC2=CCN3CCC(OC(=O)C(C)(O)C1(C)O)C23 (stereo unspecified),Potency,[1],inactive
same,Potency,[2],inactive
C/C(=C\CC[C@@H](C)[C@H]1CC(O)[C@@]2(C)C3CC[C@H]4C(C)(C)[C@@H](OC5OCC(O)C(O)C5OC5OC(CO)C(O)C(O)C5O)CC[C@@]45C[C@@]35CC(O)[C@]12C)C(=O)O (stereo partly specified),Potency,[1],inactive
same,Potency,[2],inactive
CC1=CC(=O)C2(OC3OC(C)C(O)C(OC(=O)/C=C/c4ccccc4)C3O)C=COC(OC3OC(CO)C(O)C(O)C3O)C12 (stereo unspecified),Potency,[1],inactive
same,Potency,[2],inactive
C=C(C)C1CCC(C)C12CC(O)C1(C)OC1C2OC(=O)C(N)CCC(=O)O (stereo unspecified),Potency,[1],inactive
same,Potency,[2],inactive
C[C@H]1CC[C@@]2(OC1)O[C@H]1CC3C4CC[C@H]5C[C@@H](O)[C@H](O)C[C@]5(C)C4=CC(=O)[C@]3(C)[C@H]1[C@@H]2C (stereo partly specified),Potency,[1],inactive
same,Potency,[2],inactive
C=CC1C(OC2OC(CO)C(O)C(O)C2O)OC=C2C(=O)N3C(C(=O)O)Cc4c([nH]c5ccccc45)C3CC21 (stereo unspecified),Potency,[1],inactive
same,Potency,[2],inactive
Cn1cncc1C(N)(c1ccc(Cl)cc1)c1ccc2c(c1)c(-c1cccc(Cl)c1)cc(=O)n2C (stereo unspecified),Potency,[1],inactive
same,Potency,[2],4170 nM (active)
CC(C)=CCC/C(C)=C/Cc1ccc(O)c(C2OC(=O)c3cc(C(=O)O)cc(O)c32)c1O (stereo unspecified),Potency,[1],inactive
same,Potency,[2],inactive
Cc1cc(O)c(-c2ccc([C@@H](C)CN(C)C)cc2)c2c1[nH]c(=O)c1sccc12,Potency,[1],inactive
same,Potency,[2],74.2 nM (active)
C[C@@H]1O[C@@H](O[C@H]2[C@H](O[C@H]3CC[C@@]4(C)C(CC[C@]5(C)C4CC=C4[C@@H]6CC(C)(C)CC[C@]6(C(=O)O[C@@H]6OC[C@H](O)[C@H](O)[C@H]6O[C@@H]6O[C@@H](C)[C@H](O[C@@H]7O[C@H](CO)[C@@H](O)[C@H](O)[C@H]7O)[C@H](O)[C@H]6O)[C@H](O)C[C@]45C)C3(C)C)O[C@H](CO)[C@@H](O[C@@H]3OC[C@@H](O)[C@H](O)[C@H]3O)[C@@H]2O)[C@H](O)[C@H](O)[C@H]1O (stereo partly specified),"activity change, negative = inhibition",[1],-1.57% [at 12.4 µM]
same,"activity change, negative = viability loss",[2],-6.56% [at 9.23 µM]
Cc1c(CN2CCN(C(=O)C(C)O)CC2)sc2c(N3CCOCC3)nc(-c3cnc(N)nc3)nc12 (stereo unspecified),Potency,[1],inactive
same,Potency,[2],57.8 nM (active)
C=CC(C)(O)CC[C@H]1C(=C)CCC2[C@](C)(C(=O)O)CCC[C@@]21C (stereo partly specified),Potency,[1],inactive
same,Potency,[2],inactive
CC(C)CC1NC(=O)C(C)NC(=O)C(CC(C)C)OC(=O)CCCNC1=O (stereo unspecified),Potency,[1],inactive
same,Potency,[2],inactive
CC(=O)O[C@@H]1[C@@H](OC(=O)/C=C/c2ccccc2)[C@@H](OC(C)=O)[C@H](O[C@H]2[C@@H]3C=CO[C@@H](O[C@@H]4O[C@H](CO)[C@@H](O)[C@H](O)[C@H]4O)[C@@H]3[C@@]3(CO)O[C@@H]23)O[C@H]1C,Potency,[1],inactive
same,Potency,[2],inactive
CC1(C)CC[C@]2(C(=O)O)CC[C@]3(C)C(=CCC4[C@@]5(C)C[C@@H](O)[C@H](O)C(C)(C)C5CC[C@]43C)C2C1 (stereo partly specified),Potency,[1],inactive
same,Potency,[2],inactive
CC(=O)OC1C[C@]2(C)C(O)CC(C)=C[C@H](OC(=O)c3ccc(O)cc3)C2[C@]1(O)C(C)C (stereo partly specified),Potency,[1],inactive
same,Potency,[2],inactive
COC(=O)C1=CO[C@@H](O[C@@H]2O[C@H](CO)[C@@H](O)[C@H](O)[C@H]2O)[C@H]2[C@@H]1C=C[C@@]21C=C([C@H](C)O)C(=O)O1,Potency,[1],inactive
same,Potency,[2],inactive
CCC1C(=O)N(C)c2cnc(Nc3ccc(C(=O)NC4CCC(N5CCN(CC6CC6)CC5)CC4)cc3OC)nc2N1C(C)C (stereo unspecified),Potency,[1],inactive
same,Potency,[2],18.3 nM (active)
C=C1CC[C@@H]2[C@](C)(CO[C@@H]3O[C@H](CO)[C@@H](O)[C@H](O)[C@H]3O)[C@H](O)CC[C@@]2(C)[C@@H]1C/C=C1/C(=O)OC[C@H]1O,Potency,[1],inactive
same,Potency,[2],inactive
CC1(C)CC[C@]2(C(=O)O[C@@H]3O[C@H](CO[C@@H]4O[C@H](CO)[C@@H](O)[C@H](O)[C@H]4O[C@@H]4O[C@H](CO)[C@@H](O)[C@H](O)[C@H]4O)[C@@H](O)[C@H](O[C@@H]4O[C@H](CO)[C@@H](O)[C@H](O)[C@H]4O)[C@H]3O)CC[C@]3(C)C(=CCC4[C@@]5(C)CC[C@@H](O)[C@@](C)(C(=O)O[C@@H]6O[C@H](CO)[C@@H](O)[C@H](O)[C@H]6O)C5CC[C@]43C)[C@@H]2C1 (stereo partly specified),"activity change, negative = inhibition",[1],-1.15% [at 12.4 µM]
same,outcome,[2],inactive [at 9.23 µM]
COC(=O)C1=CO[C@@H](O[C@@H]2O[C@H](CO)[C@@H](O)[C@H](O)[C@H]2O)[C@@H]2C(CO)=CC[C@]12O,Potency,[1],inactive
same,Potency,[2],inactive
C/C=C(\C)C(=O)O[C@H]1[C@@H](O[C@]2(COC(=O)CC(C)C)O[C@H](COC(=O)C(C)CC)[C@@H](OC(C)=O)[C@@H]2O)O[C@H](COC(C)=O)[C@@H](O)[C@@H]1O (stereo partly specified),Potency,[1],inactive
same,Potency,[2],inactive
